Results on one sequence are retold here after paper PMC7862700, “An all-to-all approach to the identification of sequence-specific readers for epigenetic DNA modifications on cytosine”.

What all share (assay): DAPPL (digital affinity profiling via proximity ligation, sequencing); 10 mM Tris-HCl pH 7.5, 50 mM NaCl, 1 mM DTT, 4% glycerol, room temperature, 30 min; GST-TFs on glutathione beads, 16-mer random dsDNA library, 0.1% formaldehyde crosslink after washing; high values mean tight binding
Conditions in all cases: protein: recombinant; tags: N-terminal GST; dsDNA, one strand shown

Assay [1] deals with T1, FLI1 (Homo sapiens, UniProt Q01543 1-452).
T1 sequence: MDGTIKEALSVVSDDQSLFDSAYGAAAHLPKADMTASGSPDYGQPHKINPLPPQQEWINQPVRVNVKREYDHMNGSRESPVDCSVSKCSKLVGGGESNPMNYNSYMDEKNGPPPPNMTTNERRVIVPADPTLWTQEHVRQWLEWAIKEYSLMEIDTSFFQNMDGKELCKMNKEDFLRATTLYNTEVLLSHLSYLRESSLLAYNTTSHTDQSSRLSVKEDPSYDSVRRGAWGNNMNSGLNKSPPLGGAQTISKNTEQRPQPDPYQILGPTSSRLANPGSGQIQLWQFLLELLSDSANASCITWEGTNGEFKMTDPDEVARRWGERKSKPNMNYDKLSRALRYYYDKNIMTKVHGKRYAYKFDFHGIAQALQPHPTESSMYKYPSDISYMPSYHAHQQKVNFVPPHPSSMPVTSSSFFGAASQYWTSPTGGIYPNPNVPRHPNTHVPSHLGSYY
The method in brief:
(§1)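 Human transcription factors were made in yeast as GST fusions, captured on glutathione beads and barcoded with DNA. With a tag-only sample included, the pool was incubated with 200 nmole of a random double-stranded 16-mer DNA library in Tris/NaCl/DTT/glycerol buffer at room temperature for 30 min, then crosslinked with 0.1% formaldehyde after washing, ligated by proximity, amplified and sequenced. For binding signal, each hexamer's read frequency for a factor is divided by its frequency for the tag-only sample.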

The target of assay [2] is T2, ELK1 (Homo sapiens, UniProt P19419 1-428).
T2 sequence: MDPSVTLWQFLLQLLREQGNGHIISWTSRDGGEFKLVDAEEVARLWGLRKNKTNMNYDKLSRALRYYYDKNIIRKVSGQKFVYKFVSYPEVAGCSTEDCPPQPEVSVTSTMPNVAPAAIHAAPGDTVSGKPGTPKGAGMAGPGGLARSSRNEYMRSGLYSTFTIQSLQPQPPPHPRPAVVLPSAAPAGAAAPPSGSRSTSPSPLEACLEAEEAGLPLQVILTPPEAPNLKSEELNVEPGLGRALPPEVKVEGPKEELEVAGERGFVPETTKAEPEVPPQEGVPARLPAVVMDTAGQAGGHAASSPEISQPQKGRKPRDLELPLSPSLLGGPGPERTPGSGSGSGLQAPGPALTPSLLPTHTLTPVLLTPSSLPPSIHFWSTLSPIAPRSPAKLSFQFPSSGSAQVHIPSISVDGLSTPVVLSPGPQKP
The method in brief: as §1

The target in assay [3] is T3, ERG (Homo sapiens, UniProt P11308 1-479).
T3 sequence: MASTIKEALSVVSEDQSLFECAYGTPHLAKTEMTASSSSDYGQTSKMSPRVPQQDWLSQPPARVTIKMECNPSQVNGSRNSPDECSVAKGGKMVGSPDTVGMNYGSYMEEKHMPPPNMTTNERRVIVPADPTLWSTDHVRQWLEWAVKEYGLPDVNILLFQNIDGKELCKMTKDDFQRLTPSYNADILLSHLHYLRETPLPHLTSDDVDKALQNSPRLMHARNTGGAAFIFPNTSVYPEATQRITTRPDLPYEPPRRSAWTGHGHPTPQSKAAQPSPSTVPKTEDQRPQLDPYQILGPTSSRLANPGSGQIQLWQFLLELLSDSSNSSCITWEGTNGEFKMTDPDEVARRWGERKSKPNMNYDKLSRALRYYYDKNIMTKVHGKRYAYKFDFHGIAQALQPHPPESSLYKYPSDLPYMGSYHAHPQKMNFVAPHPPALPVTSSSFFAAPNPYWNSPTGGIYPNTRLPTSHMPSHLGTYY
The method in brief:
as §1

The target in assay [4] is ELF1 (Homo sapiens, UniProt P32519 1-619). The gist of the method:
as §1

Assay [5] addresses T4, EHF (Homo sapiens, UniProt Q9NZC4 1-300).
T4 sequence: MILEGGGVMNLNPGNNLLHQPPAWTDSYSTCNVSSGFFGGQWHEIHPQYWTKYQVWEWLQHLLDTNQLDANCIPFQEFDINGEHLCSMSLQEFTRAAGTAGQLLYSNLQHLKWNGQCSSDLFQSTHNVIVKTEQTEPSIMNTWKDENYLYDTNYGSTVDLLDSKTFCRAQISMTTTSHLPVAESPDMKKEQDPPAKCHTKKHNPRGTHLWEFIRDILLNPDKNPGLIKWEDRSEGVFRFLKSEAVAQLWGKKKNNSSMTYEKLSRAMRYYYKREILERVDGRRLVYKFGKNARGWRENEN
The method in brief:
as §1

Assay [6] addresses T5, SPIC (Homo sapiens, UniProt Q8N5J4 1-248).
T5 sequence: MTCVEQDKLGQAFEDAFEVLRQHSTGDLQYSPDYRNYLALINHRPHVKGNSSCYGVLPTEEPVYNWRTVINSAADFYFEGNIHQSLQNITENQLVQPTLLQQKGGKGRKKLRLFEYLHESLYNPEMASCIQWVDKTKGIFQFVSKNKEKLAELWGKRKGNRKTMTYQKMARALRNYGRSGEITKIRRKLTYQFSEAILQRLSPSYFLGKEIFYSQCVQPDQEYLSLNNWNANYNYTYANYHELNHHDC
The method in brief: as §1

In assay [7] the target is ELF4 (Homo sapiens, UniProt Q99607 1-663). The gist of the method:
as §1

The target in assay [8] is T6, ELK4 (Homo sapiens, UniProt P28324-2 1-405).
T6 sequence: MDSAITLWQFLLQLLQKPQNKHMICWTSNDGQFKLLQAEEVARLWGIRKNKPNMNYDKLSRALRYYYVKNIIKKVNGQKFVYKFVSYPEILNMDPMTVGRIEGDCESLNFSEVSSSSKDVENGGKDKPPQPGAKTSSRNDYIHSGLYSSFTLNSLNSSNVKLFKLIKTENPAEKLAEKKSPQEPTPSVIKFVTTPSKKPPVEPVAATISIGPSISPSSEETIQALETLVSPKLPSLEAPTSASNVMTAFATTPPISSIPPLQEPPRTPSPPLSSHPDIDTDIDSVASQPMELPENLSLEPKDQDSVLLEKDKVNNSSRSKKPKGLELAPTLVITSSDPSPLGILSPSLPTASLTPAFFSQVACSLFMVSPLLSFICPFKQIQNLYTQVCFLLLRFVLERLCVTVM
The method in brief: as §1

The target of assay [9] is T7, ERF (Homo sapiens, UniProt P50548 1-548).
T7 sequence: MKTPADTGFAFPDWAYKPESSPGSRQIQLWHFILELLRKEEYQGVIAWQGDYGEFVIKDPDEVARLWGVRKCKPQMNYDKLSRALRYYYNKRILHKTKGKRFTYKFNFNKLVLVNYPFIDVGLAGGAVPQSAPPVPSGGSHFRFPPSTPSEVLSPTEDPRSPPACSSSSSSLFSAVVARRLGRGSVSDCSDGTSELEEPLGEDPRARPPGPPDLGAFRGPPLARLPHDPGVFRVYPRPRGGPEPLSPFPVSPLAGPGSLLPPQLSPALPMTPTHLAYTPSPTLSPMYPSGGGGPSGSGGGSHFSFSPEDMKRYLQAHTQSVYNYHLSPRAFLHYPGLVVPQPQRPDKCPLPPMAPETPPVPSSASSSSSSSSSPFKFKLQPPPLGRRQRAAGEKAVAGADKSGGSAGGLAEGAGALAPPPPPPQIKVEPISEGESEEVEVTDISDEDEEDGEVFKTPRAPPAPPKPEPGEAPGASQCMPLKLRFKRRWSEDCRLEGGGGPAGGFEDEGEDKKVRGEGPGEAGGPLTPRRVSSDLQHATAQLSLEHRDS
The method in brief:
as §1

Assay [10] addresses T8, ETV3L (Homo sapiens, UniProt Q6ZN32 1-361).
T8 sequence: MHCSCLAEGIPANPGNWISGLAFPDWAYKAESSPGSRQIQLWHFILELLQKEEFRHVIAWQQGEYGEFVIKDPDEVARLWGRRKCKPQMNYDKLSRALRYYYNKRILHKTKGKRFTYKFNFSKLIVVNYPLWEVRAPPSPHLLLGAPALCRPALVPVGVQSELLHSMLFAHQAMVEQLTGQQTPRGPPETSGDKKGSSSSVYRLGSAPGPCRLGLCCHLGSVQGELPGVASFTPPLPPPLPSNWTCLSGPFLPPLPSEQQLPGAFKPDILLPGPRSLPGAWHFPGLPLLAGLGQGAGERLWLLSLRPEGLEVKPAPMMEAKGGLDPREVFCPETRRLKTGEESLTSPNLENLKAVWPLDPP
The method in brief:
as §1

The target in assay [11] is T9, ETV3 (Homo sapiens, UniProt P41162-2 1-143).
T9 sequence: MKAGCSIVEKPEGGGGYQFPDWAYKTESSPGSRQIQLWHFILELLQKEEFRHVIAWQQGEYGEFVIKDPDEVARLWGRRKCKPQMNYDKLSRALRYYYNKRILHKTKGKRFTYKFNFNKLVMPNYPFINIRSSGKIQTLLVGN
The method in brief:
as §1

ELF4, sequence (Q99607 whole entry): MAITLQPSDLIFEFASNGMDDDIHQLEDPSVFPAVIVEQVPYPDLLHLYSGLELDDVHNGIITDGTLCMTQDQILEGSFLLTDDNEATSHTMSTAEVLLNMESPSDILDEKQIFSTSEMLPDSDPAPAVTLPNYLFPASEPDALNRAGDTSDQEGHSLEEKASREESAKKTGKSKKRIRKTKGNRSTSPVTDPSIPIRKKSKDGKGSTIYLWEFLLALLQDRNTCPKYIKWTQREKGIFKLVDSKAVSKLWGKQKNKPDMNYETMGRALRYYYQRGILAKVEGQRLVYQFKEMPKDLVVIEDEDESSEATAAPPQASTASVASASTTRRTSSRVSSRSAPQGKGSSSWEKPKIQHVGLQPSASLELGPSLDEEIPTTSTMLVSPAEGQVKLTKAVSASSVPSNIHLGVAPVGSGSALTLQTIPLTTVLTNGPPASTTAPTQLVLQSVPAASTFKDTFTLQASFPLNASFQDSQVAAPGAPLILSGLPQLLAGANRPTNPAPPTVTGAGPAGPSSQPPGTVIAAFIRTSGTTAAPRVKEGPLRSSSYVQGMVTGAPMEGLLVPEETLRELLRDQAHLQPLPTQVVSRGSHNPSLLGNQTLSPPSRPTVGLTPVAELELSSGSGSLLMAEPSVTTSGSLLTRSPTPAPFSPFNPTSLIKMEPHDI
ELF1, sequence (P32519 whole entry): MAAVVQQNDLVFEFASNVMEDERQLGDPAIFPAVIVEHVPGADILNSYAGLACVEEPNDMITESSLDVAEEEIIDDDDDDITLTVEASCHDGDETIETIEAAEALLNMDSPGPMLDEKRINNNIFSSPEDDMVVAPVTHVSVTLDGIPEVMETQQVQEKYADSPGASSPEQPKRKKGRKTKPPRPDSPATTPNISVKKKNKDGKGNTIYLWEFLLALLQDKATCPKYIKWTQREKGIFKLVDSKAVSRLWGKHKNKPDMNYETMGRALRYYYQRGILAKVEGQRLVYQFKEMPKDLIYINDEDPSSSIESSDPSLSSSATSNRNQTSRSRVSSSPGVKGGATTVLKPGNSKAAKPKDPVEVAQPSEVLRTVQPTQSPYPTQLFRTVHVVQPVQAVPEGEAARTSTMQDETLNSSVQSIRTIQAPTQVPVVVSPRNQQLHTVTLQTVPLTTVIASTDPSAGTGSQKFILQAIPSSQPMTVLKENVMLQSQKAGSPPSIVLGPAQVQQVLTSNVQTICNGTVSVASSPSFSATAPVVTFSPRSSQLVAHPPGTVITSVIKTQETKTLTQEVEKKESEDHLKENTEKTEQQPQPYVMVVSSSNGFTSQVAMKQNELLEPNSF

Consider CGCCAT, for which the binding signal was 1.08 fold enrichment (6-mer frequency, TF over GST control) in assay [1]; 1.01 fold enrichment (6-mer frequency, TF over GST control) in assay [2]; 1.02 fold enrichment (6-mer frequency, TF over GST control) in assay [3]; 1.02 fold enrichment (6-mer frequency, TF over GST control) in assay [4]; 1.01 fold enrichment (6-mer frequency, TF over GST control) in assay [5]; 1.06 fold enrichment (6-mer frequency, TF over GST control) in assay [6]. Further, the binding signal was 1.12 fold enrichment (6-mer frequency, TF over GST control) in assay [7]; 1.1 fold enrichment (6-mer frequency, TF over GST control) in assay [8]; 1.08 fold enrichment (6-mer frequency, TF over GST control) in assay [9]; 1.08 fold enrichment (6-mer frequency, TF over GST control) in [10]; 1.02 fold enrichment (6-mer frequency, TF over GST control) in assay [11].
